Calls of active or inactive are those of the source.
Columns and labels:
[1] = A549 cell viability effects, profiling panel, calcein-AM fluorescence, 48 h, basal (AID 1162); conditions: higher = more signal
[2] = adipocyte viability effects, profiling panel, cell-based, 3T3-L1 adipocytes, calcein-AM fluorescence, 48 h, basal (AID 1163); conditions: 3T3-L1 adipocytes viability, higher = more signal
[3] = HepG2 cell viability effects, profiling panel, calcein-AM fluorescence, 48 h, basal (AID 1164); conditions: higher = more signal
[4] = MM1S cell viability effects, profiling panel, calcein-AM fluorescence, 48 h, basal (AID 1165); conditions: higher = more signal;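 further: viability of MM1S multiple myeloma cells under basal unstimulated conditions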
[5] = basal RPMI8226 viability, no added stimulus, profiling panel, cell-based, calcein-AM fluorescence, 48 h, PK04 Diversity Set (AID 1166); conditions: RPMI8226 myeloma viability, higher = more signal;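 further: cells grown under basal conditions without added stimulus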
[6] = basal HepG2 mitochondrial membrane potential changes, profiling panel, cell-based, JC-1 fluorescence, 24 h, 100 nL compound (AID 1167); conditions: higher = more signal
[7] = basal 3T3-L1 adipocyte mitochondrial potential changes, profiling panel, cell-based, JC-1 fluorescence, 3T3-L1 adipocytes, 24 h, 100 nL compound (AID 1168); conditions: JC-1 mitochondrial fluorescence, higher = more signal, called active from +8 up or from −8 down
[8] = basal RPMI8226 mitochondrial membrane potential changes, profiling panel, cell-based, JC-1 fluorescence, 24 h, 100 nL compound (AID 1169); conditions: RPMI8226 myeloma, JC-1 mitochondrial potential fluorescence, higher = more signal
[9] = basal MM1S mitochondrial membrane potential changes, profiling panel, cell-based, JC-1 fluorescence, 24 h, 100 nL compound (AID 1170); conditions: higher = more signal
[10] = A549 lung cancer cell viability effects, profiling panel, resazurin fluorescence, 24 h, PK04 Diversity Set (AID 1171); conditions: higher = more signal, called active from +8 up or from −8 down
Further: test concentration not given here.

| SMILES | z-score [1] | z-score [2] | z-score [3] | z-score [4] | z-score [5] | z-score [6] | z-score [7] | z-score [8] | z-score [9] | z-score [10] |
| --- | --- | --- | --- | --- | --- | --- | --- | --- | --- | --- |
| COc1cc(C(O)C2C=CC3C(=O)N(c4ccccc4)C(=O)C3N2Nc2ccccc2)cc(OC)c1OC (stereo not given) | -0.591 | -1.66 | -0.342 | 0.294 | -0.0482 | -2.43 | -1.22 (inactive) | -0.953 | -0.116 | -0.427 (inactive) |
| CCCCCC1=C2CNC(CC(C)C)(C(=O)OC)C=C2C(C)C1=O (stereo not given) | -0.659 | -0.707 | 0.468 | -0.227 | -1.12 | 0.745 | -1.21 (inactive) | -0.324 | -1.53 | -0.683 (inactive) |
| COCC(=C=CC[C@H](O)c1ccccc1OCCO)C[C@H](O)COCc1ccccc1 | 0.428 | 0.152 | 0.024 | -2.02 | -0.311 | 1.37 | -0.437 (inactive) | -0.138 | -0.382 | 0.857 (inactive) |
| O=C(N1CCOCC1)[C@@]1(Cc2ccccc2)COC(c2ccc(OCCCO)cc2)=N1 | -0.114 | 0.893 | -0.985 | -1.6 | -0.907 | -1.12 | 0.0409 (inactive) | -0.856 | -0.095 | 0.628 (inactive) |
| O=C1C2C=CC(C(O)c3c(F)cccc3Cl)N(Nc3ccc([N+](=O)[O-])cc3)C2C(=O)N1c1ccccc1 (stereo not given) | -1 | -0.0012 | -0.645 | 0.19 | -1.09 | -1.14 | -1.26 (inactive) | -0.209 | -0.542 | 0.372 (inactive) |
| Cc1ccc(S[C@]2(C(=O)NCCCN(C)C)CC(=O)N(Cc3ccccc3C(F)(F)F)[C@@H]2c2ccc(CO)cc2I)cc1 | 0.476 | 0.449 | -0.297 | -2.72 | -1.87 | -0.817 | -0.395 (inactive) | -0.302 | -1.35 | 0.537 (inactive) |
| C=CC[C@]1(C(=O)NCC(O)CO)COC(c2ccc(OCCCO)cc2)=N1 (stereo not given in full) | -0.188 | -0.191 | -0.323 | -0.244 | 0.146 | -0.512 | -0.604 (inactive) | 0.00774 | -0.307 | -0.106 (inactive) |
| COc1ccc(C(O)C2C=CC3C(=O)N(C)C(=O)C3N2N(c2ccccc2)c2ccccc2)cc1 (stereo not given) | -0.738 | -0.863 | 0.132 | 0.513 | -0.556 | -0.93 | -1.3 (inactive) | -0.544 | -0.426 | -0.691 (inactive) |
| COC(=O)[C@@]1(Cc2ccc(OC)cc2)[C@H]2c3cc(C(=O)N(C)C)[nH]c3C[C@H]2CN1C(=O)c1ccccc1 | -0.974 | -0.539 | 0.683 | 0.945 | 0.184 | 1.46 | -0.372 (inactive) | -0.582 | -0.488 | 0.145 (inactive) |
| NC(=O)N1C(=O)C2C(C1=O)C1C=C(CCCO)C2C(C2CC2)N1Cc1sc2ccccc2c1Cl (stereo not given) | 1.01 | 0.66 | 0.839 | -2.97 | -0.868 | 0.709 | 0.0485 (inactive) | -0.0842 | 0.193 | 1.09 (inactive) |
| O=C(NC1CC1)[C@@H]1c2ccccc2C(=O)N(CC23CC4CC(CC(C4)C2)C3)[C@H]1c1ccc(CO)cc1 | 0.554 | 0.875 | 0.232 | 0.0732 | 0.202 | 1.49 | 0.397 (inactive) | 0.555 | -0.467 | 1.5 (inactive) |
| COC(=O)[C@@]1(Cc2ccc(F)cc2)[C@H]2c3cc(C(=O)N4CCCC4)n(Cc4cc(F)cc5c4OCOC5)c3C[C@H]2CN1C(=O)c1ccccc1 | -1.14 | 0.364 | -1.02 | -1.54 | -1.55 | 3.05 | -0.484 (inactive) | -0.512 | -0.744 | -1.02 (inactive) |
| O=C1O[C@H](c2ccccc2)[C@H](c2ccccc2)N2[C@H]1[C@@H](C(=O)N1CCN(c3ncccn3)CC1)[C@]1(C(=O)Nc3ccc(C#CCCO)cc31)[C@H]2c1ccc(O)cc1 | 0.356 | 0.255 | 0.775 | -0.0982 | -0.26 | -0.19 | -0.501 (inactive) | -0.443 | -0.0233 | 1.59 (inactive) |
| CC(=O)OCC1C2CC[C@H]3C(OCc4ccc(F)cc4C(F)(F)F)OC[C@]4(C)[C@H]3C2=C(CN4C(=O)OC(C)(C)C)[C@H](C)C1COC(C)=O (stereo not given in full) | -0.647 | -0.0623 | -0.174 | -2.29 | -1.93 | 2.61 | -0.984 (inactive) | -0.606 | -1.3 | 0.892 (inactive) |
| COC(=O)[C@@]1(Cc2ccccc2)[C@H]2c3cc(C(=O)N(C)C)n(Cc4ccc(C(F)(F)F)nc4)c3C[C@H]2CN1C(=O)c1ccccc1 | -1.28 | 0.286 | -0.628 | -0.214 | -0.559 | 1.71 | -1.09 (inactive) | -0.727 | -0.79 | 0.22 (inactive) |
| CC(C)(C)N1CC=CC23O[C@@H]4/C=C\CCCOC(=O)C4[C@H]2C(=O)N(CCCCCO)[C@@H]3C1=O (stereo not given in full) | -0.373 | 1.03 | -0.927 | 1.59 | 0.382 | -0.0838 | 0.186 (inactive) | 0.116 | -0.00811 | -0.543 (inactive) |

| SMILES | z-score [1] | z-score [2] | z-score [3] | z-score [4] | z-score [5] | z-score [6] | z-score [7] | z-score [8] | z-score [9] | z-score [10] |
| --- | --- | --- | --- | --- | --- | --- | --- | --- | --- | --- |
| O=C1O[C@H](c2ccccc2)[C@H](c2ccccc2)N2[C@H]1[C@@H](C(=O)O)[C@]1(C(=O)Nc3ccc(C#CCCO)cc31)[C@H]2c1ccc(OCCO)cc1 | 0.616 | 1 | 0.461 | -0.963 | 0.926 | -0.76 | -0.138 (inactive) | 0.489 | 0.492 | 0.367 (inactive) |
| COC(=O)[C@@]1(Cc2ccc(F)cc2)[C@H]2c3cc(C(=O)N4CCCC4)n(CCc4ccccn4)c3C[C@H]2CN1C(=O)c1ccccc1 | 0.19 | -0.0629 | 0.278 | -0.118 | -0.431 | 1.98 | -0.962 (inactive) | -0.815 | -0.515 | 0.182 (inactive) |
| CCCCN1CC=CC23O[C@@H]4/C=C\CCCOC(=O)C4[C@H]2C(=O)N(C(CO)C(C)C)[C@@H]3C1=O (stereo not given in full) | 0.374 | 0.265 | -0.0249 | 0.201 | 0.463 | -0.945 | -0.525 (inactive) | -0.4 | -0.608 | -0.61 (inactive) |
| C=C(C)[C@@H]1CC=C(C(O)C2C=CC3C(=O)N(c4ccccc4)C(=O)C3N2Nc2ccc([N+](=O)[O-])cc2)CC1 (stereo not given in full) | 0.485 | 0.153 | 0.736 | -0.807 | -0.493 | -0.307 | -2.47 (inactive) | -0.507 | 0.451 | -0.963 (inactive) |
| C[N+](C)(C)CCCCNC(=O)[C@H]1C[C@H]2C(=O)N[C@@H](Cc3ccccc3)C(=O)N2[C@H]1c1cccc(OCCO)c1 | -0.52 | -0.878 | -0.097 | 0.135 | -0.748 | -0.559 | -0.318 (inactive) | 0.0888 | -0.4 | -0.967 (inactive) |
| C=CCNC(=O)[C@@H]1[C@H]2C(=O)O[C@H](c3ccccc3)[C@H](c3ccccc3)N2[C@H](c2ccc(OCCO)cc2)[C@@]12C(=O)Nc1ccc(C#CC3(O)CCCCCC3)cc12 | -0.134 | 1.84 | -1.39 | -1.29 | -2.43 | -1.16 | -0.848 (inactive) | -0.862 | -0.962 | 0.355 (inactive) |
| CN(C)c1ccc(C(O)C2C=CC3C(=O)N(Cc4ccccc4)C(=O)C3N2n2cnnc2)cc1 (stereo not given) | 0.566 | -0.179 | 2.13 | 0.0017 | 1.4 | 0.0219 | 0.522 (inactive) | -0.203 | 1.23 | -1.04 (inactive) |
| COc1ccc([Si](C)(C)[C@@H]2[C@@H](CC(=O)N(CCO)Cc3ccccc3)O[C@]3(C(=O)N(Cc4ccc(N5C(=O)c6cccc7cccc5c67)cc4)c4ccccc43)[C@H]2C)cc1 | -0.538 | 0.427 | -1.43 | -1.82 | -3.52 | -0.038 | 0.161 (inactive) | -1.02 | -1.18 | -1.51 (inactive) |
| CN1C(=O)C2C(C1=O)C1C=C(CCCO)C2C(C2CC2)N1Cc1cccc(OC(F)(F)F)c1 (stereo not given) | -0.379 | 0.116 | -0.814 | -0.517 | -0.781 | 0.217 | -0.423 (inactive) | -0.00892 | 0.389 | -0.0655 (inactive) |
| CCCCC(O)C1C=CC2C(=O)N(c3ccccc3)C(=O)C2N1Nc1ccc(C#N)cc1 (stereo not given) | 0.233 | 0.15 | 1.2 | 0.105 | 0.0528 | -0.622 | -1.19 (inactive) | -0.0799 | -0.0525 | -0.151 (inactive) |
| COc1ccc([Si](C)(C)[C@@H]2[C@@H](CC(=O)N3Cc4ccccc4C[C@H]3CO)O[C@]3(C(=O)N(Cc4cccc(N5CCOC5=O)c4)c4ccccc43)[C@H]2C)cc1 | -1.43 | 1.69 | -0.443 | -2.51 | -3.32 | -0.0282 | 0.192 (inactive) | -1.16 | -1.01 | -2.45 (inactive) |
| CCCc1cc2c(n1CCc1ccc(Cl)cc1)C(C)C1CN(C(=O)c3ccccc3)C(C)(C(=O)OC)C21 (stereo not given) | -1.7 | 1.33 | -0.534 | -3.25 | -4.74 | 4.02 | -1 (inactive) | -0.78 | -1.19 | -1.94 (inactive) |
| O=C1N(CCS(=O)(=O)c2ccccc2)c2ccccc2C[C@]12N=C(c1ccc(OCCCO)cc1)O[C@@H]2c1ccccc1 | -0.982 | 0.0009 | 0.207 | -0.967 | -2.48 | -0.484 | 1.07 (inactive) | -0.687 | -0.242 | -1.37 (inactive) |
| C=C(C)[C@@H]1CC=C(C(O)C2C=CC3C(=O)N(C)C(=O)C3N2Nc2ccc([N+](=O)[O-])cc2[N+](=O)[O-])CC1 (stereo not given in full) | -0.34 | -0.924 | -0.303 | -0.731 | -2.48 | -0.286 | -1.71 (inactive) | 0.553 | -0.755 | -0.375 (inactive) |
| COC(=O)[C@@]1(Cc2ccc(OC)cc2)[C@H]2c3cc(C(=O)N4CCCC4)n(CCn4cc([N+](=O)[O-])nc4C)c3C[C@H]2CN1C(=O)c1ccccc1 | -1.13 | 0.936 | 0.0032 | -0.0622 | -2.16 | 2.13 | -1.03 (inactive) | 0.564 | -0.693 | -0.612 (inactive) |
| C=CCC(OC(C)=O)[C@@H]1[C@@H](N(Cc2ccc(-c3cccc(C(F)(F)F)c3)o2)C(=O)Cc2ccc(F)cc2)c2cc(OCCCO)ccc2N1C(=O)Cc1ccc2ccccc2c1 (stereo not given in full) | -0.92 | 1.1 | -0.0416 | -1.7 | -0.261 | 1.8 | 0.978 (inactive) | -0.0117 | 0.0602 | 0.623 (inactive) |
